We go through 20 compounds from PubChem BioAssay (EPA / NIEHS).

Calls of active or inactive are those of the source. The calls were made as follows: active = hit-call score of the fitted dose curve at least 0.9, where 1 is the maximum; inactive = score below 0.9.

Read-out in test [1]: Tissue Factor, F3 (gene 2152)
The experiment in a line: BSK_CASM3C_TissueFactor: BioMAP Diversity Plus: CASM3C Assay for Tissue Factor Biomarker Activity (AID 2283052).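 Also: cell surface tissue factor protein level read by ELISA.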 The following applies: primary human coronary artery smooth muscle cells; actives raise or lower the signal.

Read-out in test [2]: Interferon-gamma inducible Protein 10 (IP10), CXCL10 (gene 3627)
The experiment in a line: BSK_hDFCGF_IP10: BioMAP Diversity Plus: hDFCGF Assay for Interferon-gamma inducible Protein 10 (IP10) Biomarker Activity (AID 2283053). The following applies: primary human foreskin fibroblasts; actives raise or lower the signal. The gist of the method: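 IP-10 levels, quantified by ELISA, are taken from human foreskin fibroblast cultures 24 h after chemical treatment, with DMSO serving as negative control and baseline for bidirectional analysis.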

Read-out in test [3]: Urokinase-type plasminogen activator receptor (uPAR), PLAUR (gene 5329)
Briefly: BSK_CASM3C_uPAR: BioMAP Diversity Plus: CASM3C Assay for Urokinase-type plasminogen activator receptor (uPAR) Biomarker Activity (AID 2283054).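 Also: cell-surface uPAR protein level quantified by ELISA.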 The following applies: primary human coronary artery smooth muscle cells; actives raise or lower the signal.

Read-out in test [4]: Vascular cell adhesion molecule 1 (VCAM1), VCAM1 (gene 7412)
The experiment in a line: BSK_CASM3C_VCAM1: BioMAP Diversity Plus: CASM3C Assay for Vascular cell adhesion molecule 1 (VCAM1) Biomarker Activity (AID 2283055).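 Also: VCAM-1 protein level quantified by ELISA on the cells.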 The following applies: primary human coronary artery smooth muscle cells; actives raise or lower the signal.

Read-out in test [5]: Collagen III, COL3A1 (gene 1281)
Briefly: BSK_hDFCGF_CollagenIII: BioMAP Diversity Plus: hDFCGF Assay for Collagen III Biomarker Activity (AID 2283056). The following applies: primary human foreskin fibroblasts; actives raise or lower the signal. The gist of the method: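 Human foreskin fibroblast primary cultures sampled 24 h after dosing; Collagen III quantified by ELISA. Signal fitted bidirectionally against DMSO baseline.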

Read-out in test [6]: Interleukin-8 (IL8), CXCL8 (gene 3576)
The experiment in a line: BSK_hDFCGF_IL8: BioMAP Diversity Plus: hDFCGF Assay for Interleukin-8 (IL8) Biomarker Activity (AID 2283058). The following applies: primary human foreskin fibroblasts; actives raise or lower the signal. In outline:
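Primary human foreskin fibroblasts (hDFCGF system) dosed with chemical; IL-8 measured by ELISA 24 hours later. Bidirectional curve fitting relative to DMSO baseline; cytotoxicity tracked in parallel cultures by SRB total protein staining.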

A short description of test [7]: BSK_hDFCGF_Proliferation: Cell Proliferation Assessment in the BioMAP Diversity Plus: hDFCGF Assay (AID 2283059).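 Also: curves fitted for both rise and fall of signal versus DMSO baseline.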 The following applies: primary human foreskin fibroblasts. In outline:
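Sub-confluent human foreskin fibroblast cultures receive test chemical […]. Relative cell number is quantified by sulforhodamine B staining (0.1%, after 10% TCA fixation) at 560 nm, with bidirectional fitting referenced to DMSO.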

Read-out in test [8]: Macrophage colony-stimulating factor (MCSF), CSF1 (gene 1435)
Briefly: BSK_hDFCGF_MCSF: BioMAP Diversity Plus: hDFCGF Assay for Macrophage colony-stimulating factor (MCSF) Biomarker Activity (AID 2283060). The following applies: primary human foreskin fibroblasts; actives raise or lower the signal. The gist of the method:
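Human foreskin fibroblast primary cultures; M-CSF measured by ELISA 24 hours after chemical dosing. Bidirectional fitting relative to DMSO, with overt cytotoxicity tracked by parallel SRB total-protein staining (0.1% SRB, 10% TCA fixation, 560 nm).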

Test [9] is described as follows: BSK_hDFCGF_SRB: Viability Assessment in the BioMAP Diversity Plus: hDFCGF Assay (AID 2283061).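 Also: cells exposed to compound for 24 h before the read.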 The following applies: primary human foreskin fibroblasts. The gist of the method: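 Human foreskin fibroblasts in 96-well plates were treated 24 h. Total protein was measured by 0.1% SRB staining after 10% TCA fixation, read at 560 nm. Data were fitted bidirectionally against DMSO.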

Read-out in test [10]: Epidermal growth factor receptor (EGFR), EGFR (gene 1956)
The experiment in a line: BSK_hDFCGF_EGFR: BioMAP Diversity Plus: hDFCGF Assay for Epidermal growth factor receptor (EGFR) Biomarker Activity (AID 2283057). The following applies: primary human foreskin fibroblasts; actives raise or lower the signal. The gist of the method:
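Measured by ELISA: EGFR levels on primary human foreskin fibroblasts 24 h after chemical treatment, analysed relative to DMSO with bidirectional fitting.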

In the case of `OC[C@H]1O[C@@H]2O[C@H]3[C@H](O)[C@@H](O)[C@@H](O[C@H]4[C@H](O)[C@@H](O)[C@@H](O[C@H]5[C@H](O)[C@@H](O)[C@@H](O[C@H]6[C@H](O)[C@@H](O)[C@@H](O[C@H]7[C@H](O)[C@@H](O)[C@@H](O[C@H]1[C@H](O)[C@H]2O)O[C@@H]7CO)O[C@@H]6CO)O[C@@H]5CO)O[C@@H]4CO)O[C@@H]3CO`, the outcome in test [1], in [2], in test [3], in test [4], in [5] and in test [6] was inactive. In addition, the result in [7], in [8] and in test [9] was inactive.

Regarding `C[C@@H](Oc1ccc(CNC(=O)c2cccnc2Oc2ccc3c(c2)OCO3)c(F)c1)C(=O)O`, the outcome in test [1], in [2], in test [3], in test [4], in test [5] and in test [6] was inactive. Also, the outcome in test [7], in [8] and in test [9] was inactive.

Regarding `C=CCc1cc(S(=O)(=O)c2ccc(O)c(CC=C)c2)ccc1O`, the AC50 is 36.7 µM (active) in test [1]; 29 µM (active) in test [2]; 21.7 µM (active) in test [3]; 35.7 µM (active) in [4]; 6.52 µM (active) in test [5]; 34.4 µM (active) in [6]. For the same compound, the AC50 in [7] was 9.21 µM (active); in test [8], 27 µM (active); in test [9], 14.8 µM (active).

As to `COS(C)(=O)=O`, the outcome in [1], in test [2], in [3], in test [4], in test [5] and in test [6] was inactive. The result in test [7], in test [8] and in [9] was inactive.

With `CCCCCOC(C)=O`, the outcome in test [1], in [2], in [3], in [4], in [5] and in test [6] was inactive. The result in [7], in test [8] and in test [9] was inactive.

Turning to `FC(F)=C(F)C(F)(F)C(F)(F)C(F)(F)C(F)(F)C(F)(F)C(F)(F)F`, the result in test [1], in [2], in test [3], in test [4], in test [5] and in test [6] was inactive. Besides, the outcome in [7], in test [8] and in [9] was inactive.

With `FC(F)(F)COC(OCC(F)(F)F)OCC(F)(F)F`, the result in test [1], in test [2], in test [3], in test [4], in [5] and in [6] was inactive. Further, the outcome in test [7], in test [8] and in test [9] was inactive.

Turning to `CCCCN1C(=O)[C@@H]([C@H](O)C2CCCCC2)NC(=O)C12CCN(Cc1ccc(Oc3ccc(C(=O)O)cc3)cc1)CC2`, the outcome in test [1], in [3], in test [4], in [10], in [6] and in test [8] was inactive. The AC50 was 31.2 µM (active) in test [2], 20 µM (active) in test [7] and 20 µM (active) in test [9].

In the case of `Cn1cc[nH]c1=S`, the result in [1], in test [2], in [3], in test [4], in test [5] and in [6] was inactive. The outcome in test [7], in test [8] and in [9] was inactive.

With `O=C(O)c1cccc(C(=O)O)c1`, the half-maximal activity concentration (AC50) in [1] is 0.357 µM (active). Moreover, the outcome in test [2], in [3], in [4], in [5], in test [6] and in test [7] was inactive. In addition, the outcome in test [8] and in [9] was inactive.

Consider `CCN(CC)C(=S)SSC(=S)N(CC)CC`, for which the AC50 in [1] is 20 µM (active); in test [2], 1.67 µM (active); in test [3], 31.1 µM (active); in test [4], 30.6 µM (active); in test [5], 4.78 µM (active); in test [6], 2.81 µM (active). For the same compound, the values for the AC50 in test [7], in test [8] and in test [9] were 1.41 µM (active), 1.76 µM (active) and 4.75 µM (active), respectively.

`CCCCCCCCCCCCCCCCOS(=O)(=O)O`: the outcome in test [1], in test [3] and in [4] was inactive. The AC50 in test [2] was 6.13 µM (active); in test [5], 18.3 µM (active); in [6], 15.5 µM (active); in [7], 5.25 µM (active); in [8], 10.2 µM (active); in test [9], 13.7 µM (active).

As to `CCc1ccc(O)c(C(C)(C)C)c1`, the result in test [1], in [3] and in [4] was inactive. Besides, the AC50 in test [2] is 35.2 µM (active); in test [5], 20 µM (active); in test [6], 36.3 µM (active); in test [7], 34.5 µM (active); in [8], 27.4 µM (active); in [9] it was 36.2 µM (active).

As to `c1ccc2ncccc2c1`, the result in test [1], in [2], in test [3], in test [4], in [5] and in [6] was inactive. For the same compound, the result in [7], in test [8] and in [9] was inactive.

Take `CCCCC(CC)C(=O)OCCOCCOCCOC(=O)C(CC)CCCC` (stereo not given): the result in test [1], in test [2], in [3], in test [4], in [6] and in [9] was inactive. The figures for the AC50 in test [5], in [7] and in test [8] were 20 µM (active), 11 µM (active) and 10.7 µM (active), respectively.

Regarding `CC(=O)c1ccccc1`, the result in test [1], in test [2], in test [3], in test [4], in [5] and in [6] was inactive. Further, the outcome in test [7], in test [8] and in test [9] was inactive.

Turning to `CC1(C)C(=O)N(Cl)C(=O)N1Cl`, the outcome in test [1], in test [2], in test [3], in test [4], in test [5] and in test [6] was inactive. For the same compound, the outcome in [7], in test [8] and in [9] was inactive.

Turning to `O=C1CN(N=Cc2ccc([N+](=O)[O-])o2)C(=O)N1`, the result in test [1], in test [2], in test [3], in test [4], in [5] and in [6] was inactive. The result in test [8] and in [9] was inactive. In addition, in test [7], the AC50 is 30.6 µM (active).

As to `NC(=O)N(O)[C@@H]1COc2cc(OCc3ccccc3)ccc21`, the result in test [1], in test [2], in test [3], in [5], in [6] and in test [7] was inactive. Besides, the outcome in test [8] and in test [9] was inactive. In test [4], the AC50 is 10.2 µM (active).

For `CCOc1ccc2[nH]cc(C(=O)NCc3ccccc3)c(=O)c2n1`, the result in test [1], in test [2], in [3], in test [4], in test [5] and in test [6] was inactive. Besides, the outcome in test [7], in test [8] and in [9] was inactive.

As usually defined, the AC50 is the concentration at which the activity in the assay is half-maximal.
